Reference: publication PMC10668032, “Altered binding affinity of SIX1-Q177R correlates with enhanced WNT5A and WNT pathway effector expression in Wilms tumor”
In all, about 33,000 sequences were measured (“e-score”: median about -0.05, highest 2% from about 0.38 on). This is one part of a sample in which the highest values are shown more often than they occur.

molecular target: T1, SIX1-Q177R homeodomain (human, UniProt Q15475 108-198, Q177R); assay: universal protein binding microarray; Universal all-10-mer PBM (8x60K, AMADID 030236), 300 nM GST-tagged protein, Alexa Fluor 488 anti-GST; buffer, salt, pH and temperature not stated (as in Berger); high values mean tight binding; conditions: protein: ivt; tags: N-terminal GST; dsDNA, one strand shown
T1 sequence: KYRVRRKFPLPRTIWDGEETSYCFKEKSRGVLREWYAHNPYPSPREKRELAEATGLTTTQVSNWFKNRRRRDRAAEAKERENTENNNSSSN
How it was run: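 GST-tagged homeodomains were made by in vitro transcription/translation and quantified by anti-GST western blot against a recombinant GST standard curve. They were applied in duplicate at 300 nM final concentration to universal 'all 10-mer' protein binding microarrays (8×60K format). Binding was quantified as 8-mer E-scores with the Universal PBM Analysis Suite.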

ACCTTGTA was tested. Which binding signal did it give?
Its binding signal is 0.203 ± 0.0145 E-score.

For TGTCAAAA, which binding signal is on record?
The binding signal was 0.198 ± 0.0336 E-score.

For AGTGTTAT, which binding signal is on record?
Its binding signal is 0.395 ± 0.041 E-score.

With CTGCCCGC as the sequence, how does the binding signal read?
The binding signal was 0.163 ± 0.0123 E-score.

Which binding signal does the source give for ACACGCAG here?
Its binding signal is 0.391 ± 0.00589 E-score.

For AACCCCAC, which binding signal is on record?
The binding signal was 0.222 ± 0.0452 E-score.

For ACATACAC, which binding signal is on record?
Its binding signal is 0.421 ± 0.012 E-score.

How did the binding signal turn out when CATCCGGG was run?
Its binding signal is 0.156 ± 0.00322 E-score.

With CACACCAG as the sequence, how does the binding signal read?
Its binding signal is 0.416 ± 0.029 E-score.

With CGGCGTCA as the sequence, how does the binding signal read?
Its binding signal is 0.219 ± 0.00435 E-score.

Which binding signal does the source give for ATACCGAC here?
Its binding signal is 0.173 ± 0.0172 E-score.

With ATCCACAG as the sequence, how does the binding signal read?
The binding signal was 0.185 ± 0.0127 E-score.

CTCGACCC was tested. Which binding signal did it give?
The binding signal was 0.182 ± 0.0618 E-score.

How did the binding signal turn out when CACTACGA was run?
The binding signal was 0.191 ± 0.00718 E-score.

With AAGTGTAT as the sequence, how does the binding signal read?
Its binding signal is 0.317 ± 0.0537 E-score.

GAGGGTAC was tested. Which binding signal did it give?
The binding signal was 0.183 ± 0.0122 E-score.

With CGACACTA as the sequence, how does the binding signal read?
Its binding signal is 0.41 ± 0.00325 E-score.

Which binding signal does the source give for AGTCGCGA here?
The binding signal was 0.189 ± 0.03 E-score.

TGTGTCAA was tested. Which binding signal did it give?
Its binding signal is 0.303 ± 0.0203 E-score.

Which binding signal does the source give for CACACTTC here?
Its binding signal is 0.205 ± 0.0263 E-score.

For ACACCAGT, which binding signal is on record?
Its binding signal is 0.48 ± 0.008 E-score.

How did the binding signal turn out when ACCCGTAA was run?
Its binding signal is 0.264 ± 0.0395 E-score.

CCCGAGTC was tested. Which binding signal did it give?
The binding signal was 0.171 ± 0.0123 E-score.

How did the binding signal turn out when CGGGAATA was run?
Its binding signal is 0.181 ± 0.0131 E-score.

AGTGTGCA was tested. Which binding signal did it give?
The binding signal was 0.185 ± 0.00583 E-score.

With CAATACAC as the sequence, how does the binding signal read?
Its binding signal is 0.371 ± 0.0193 E-score.

Which binding signal does the source give for GGGGGATA here?
Its binding signal is 0.2 ± 0.0198 E-score.

With GACTCCCC as the sequence, how does the binding signal read?
Its binding signal is 0.161 ± 0.0189 E-score.

Which binding signal does the source give for GGTCCGTA here?
Its binding signal is 0.189 ± 0.0444 E-score.

Which binding signal does the source give for AAACTGGT here?
The binding signal was 0.203 ± 0.0496 E-score.

With AGTGTGTA as the sequence, how does the binding signal read?
The binding signal was 0.285 ± 0.00827 E-score.

ACTACACG was tested. Which binding signal did it give?
Its binding signal is 0.4206 ± 0.00315 E-score.

How did the binding signal turn out when CACTAGCC was run?
The binding signal was 0.177 ± 0.031 E-score.

ACACCTAC was tested. Which binding signal did it give?
The binding signal was 0.4555 ± 0.00215 E-score.

How did the binding signal turn out when TGCAGACA was run?
Its binding signal is 0.167 ± 0.00968 E-score.

For TACCCGTA, which binding signal is on record?
The binding signal was 0.168 ± 0.00327 E-score.

GAAACACC was tested. Which binding signal did it give?
The binding signal was 0.4545 ± 0.000905 E-score.

With ACCAGGTG as the sequence, how does the binding signal read?
Its binding signal is 0.217 ± 0.0167 E-score.

With GGAGTCCC as the sequence, how does the binding signal read?
Its binding signal is 0.171 ± 0.00561 E-score.

How did the binding signal turn out when ACGGGGTG was run?
Its binding signal is 0.338 ± 0.0174 E-score.

Which binding signal does the source give for GGAGGGTA here?
Its binding signal is 0.224 ± 0.0107 E-score.

Which binding signal does the source give for TGATACCA here?
Its binding signal is 0.325 ± 0.0116 E-score.

For CCGGATCG, which binding signal is on record?
The binding signal was 0.199 ± 0.0134 E-score.

For CGAACACA, which binding signal is on record?
The binding signal was 0.215 ± 0.0469 E-score.

For ACACGAAG, which binding signal is on record?
Its binding signal is 0.346 ± 0.00991 E-score.

How did the binding signal turn out when TACACGCA was run?
The binding signal was 0.406 ± 0.0157 E-score.

Which binding signal does the source give for CACTCACA here?
Its binding signal is 0.228 ± 0.0123 E-score.

How did the binding signal turn out when ACCATGGG was run?
Its binding signal is 0.162 ± 0.0492 E-score.

For AAGTGTCG, which binding signal is on record?
Its binding signal is 0.384 ± 0.00583 E-score.

Which binding signal does the source give for ACACCATA here?
The binding signal was 0.459 ± 0.00633 E-score.

Which binding signal does the source give for GGGGTGCA here?
The binding signal was 0.273 ± 0.0552 E-score.

Which binding signal does the source give for ACTCCCTC here?
Its binding signal is 0.156 ± 0.0128 E-score.

ACTGCCCG was tested. Which binding signal did it give?
The binding signal was 0.219 ± 0.00643 E-score.

TATACCCA was tested. Which binding signal did it give?
Its binding signal is 0.192 ± 0.0317 E-score.

With ACACTTGC as the sequence, how does the binding signal read?
Its binding signal is 0.363 ± 0.0273 E-score.

GTGTAACA was tested. Which binding signal did it give?
Its binding signal is 0.445 ± 0.00891 E-score.

Which binding signal does the source give for CACTAAGA here?
Its binding signal is 0.17 ± 0.0243 E-score.

For ACCCCCGT, which binding signal is on record?
The binding signal was 0.273 ± 0.0189 E-score.

With ACTAGGAG as the sequence, how does the binding signal read?
The binding signal was 0.219 ± 0.0299 E-score.

CCGAACAC was tested. Which binding signal did it give?
The binding signal was 0.4236 ± 0.00158 E-score.

With CACACGAG as the sequence, how does the binding signal read?
Its binding signal is 0.238 ± 0.00672 E-score.

GTACCTAC was tested. Which binding signal did it give?
Its binding signal is 0.152 ± 0.0312 E-score.

How did the binding signal turn out when ACACGAAA was run?
Its binding signal is 0.302 ± 0.0196 E-score.

How did the binding signal turn out when TCAATACA was run?
Its binding signal is 0.212 ± 0.0334 E-score.

With GGGGTTGA as the sequence, how does the binding signal read?
Its binding signal is 0.2 ± 0.025 E-score.

AGGTATAA was tested. Which binding signal did it give?
The binding signal was 0.17 ± 0.0346 E-score.

How did the binding signal turn out when ACACTTGA was run?
The binding signal was 0.376 ± 0.0165 E-score.

With AAACACTT as the sequence, how does the binding signal read?
Its binding signal is 0.252 ± 0.0426 E-score.

GTAGGGTA was tested. Which binding signal did it give?
Its binding signal is 0.193 ± 0.0286 E-score.

Which binding signal does the source give for GGTAACAC here?
Its binding signal is 0.432 ± 0.00841 E-score.

How did the binding signal turn out when ACACAGCG was run?
Its binding signal is 0.1958 ± 0.00148 E-score.

How did the binding signal turn out when AGAACACT was run?
Its binding signal is 0.344 ± 0.0153 E-score.

How did the binding signal turn out when CAGGGGTC was run?
Its binding signal is 0.242 ± 0.0124 E-score.

Which binding signal does the source give for AACTAACA here?
The binding signal was 0.2417 ± 0.000339 E-score.

Which binding signal does the source give for ACTACACC here?
The binding signal was 0.4877 ± 0.000997 E-score.

How did the binding signal turn out when CGTGTCAC was run?
Its binding signal is 0.462 ± 0.0133 E-score.

With TGACACAA as the sequence, how does the binding signal read?
Its binding signal is 0.298 ± 0.0424 E-score.

ACAACACT was tested. Which binding signal did it give?
Its binding signal is 0.35 ± 0.00607 E-score.

How did the binding signal turn out when CACGCTGC was run?
The binding signal was 0.293 ± 0.00561 E-score.

ATGCACCA was tested. Which binding signal did it give?
The binding signal was 0.165 ± 0.000877 E-score.

With CCCAACAC as the sequence, how does the binding signal read?
The binding signal was 0.403 ± 0.0145 E-score.

AGCACACC was tested. Which binding signal did it give?
The binding signal was 0.38 ± 0.026 E-score.

CGCACCGC was tested. Which binding signal did it give?
The binding signal was 0.209 ± 0.0348 E-score.

Which binding signal does the source give for CAGCCGAC here?
The binding signal was 0.196 ± 0.0242 E-score.

Which binding signal does the source give for TCTCAACA here?
Its binding signal is 0.219 ± 0.0267 E-score.

How did the binding signal turn out when AACCCCGA was run?
Its binding signal is 0.232 ± 0.0298 E-score.

For GAAAACAC, which binding signal is on record?
Its binding signal is 0.383 ± 0.0136 E-score.
